We go through 40 compounds from PubChem BioAssay AID488913 (National Center for Advancing Translational Sciences (NCATS), 2010).

Each structure is given as a SMILES string. Inconclusive results are not listed. Active and inactive are the calls of the source. Calls follow the shape of the dose curve; as a rule, active = well fitted inhibition curve with a large enough effect; inconclusive = small, poorly fitted or top-dose-only effect, or effect the other way; inactive = no such curve, though single readings can be large or run the other way.

The nature of this test: Confirmation Concentration-Response Assay for lipid storage modulators: for probe SAR. Conditions: Drosophila S3 cells, BODIPY lipid droplet fluorescence, 18-24 h; series mostly up to 46.1 µM. From the text:
NIH Molecular Libraries Probe Production Centers Network [MLPCN] NIH Chemical Genomics Center [NCGC] MLPCN Grant: 1 R03 MH085686-01 Assay Submitter (PI): Beller, Mathias; Max-Planck-Institut fur Biophysikalische Chemie NCGC Assay Overview: Storing lipids as a reservoir for energy or the anabolism of elementary metabolites is a common feature of probably all cells and is conserved from bacteria to humans. The universal cellular lipid storage organelle is the so-called lipid storage droplet (LD). Although ubiquitous, LDs share a simple structure composed of a hydrophobic core that harbors the storage lipids, which is shielded by a droplet-specific phospholipid monolayer to which proteins are attached. The current model of LD biogenesis involves an incorporation of the lipid core into the membrane leaflets of the endoplasmic reticulum (ER) followed by a subsequent budding-like maturation of a LD, which ultimately pinches off. Once released, LD volume can increase by localized lipogenesis or fusion of existing droplets. Storage lipids are re-mobilized enzymatically by lipase activity. Lipase regulation in the adipocyte is heavily studied and involves multiple components including catecholamine signaling, the LD-associated proteins Perilipin and comparative gene identification-58 (CGI-58) and at least two lipases named hormone sensitive lipase (HSL) and adipocyte triglyceride lipase (ATGL). LD regulation outside of the adipocyte is poorly understood and only few components are known. However, there is an urgent need to learn more about ectopic fat depots as mislocalized storage of lipids, for example in the liver or muscle, is an eminent health problem associated with insulin resistance or the metabolic syndrome. We developed a laser-scanning cytometer assay to enable 1,536-well screening and combined the results of the small molecules screen with an RNAi database based on lipid storage.
We dispensed 4 uL of cells at 1.25 x 10^6 cells/mL into LoBase Aurora COC 1,536-well plates (black walled, clear bottom) with a bottle-valve solenoid-based dispenser (Aurora) to obtain 5,000 cells/well. Triacsin C (Sigma-Aldrich T-4540), an inhibitor of long-chain fatty acyl CoA synthetase that blocks synthesis of triglycerides, was used as a positive control for lipid under-storage. A total of 23 nL of compound solution of different concentrations were transferred to the assay plates using a Kalypsys pin tool equipped with a 1,536-pin array containing 10-nL slotted pins (FP1S10, 0.457-mm diameter, 50.8 mm long; V&P Scientific). One microliter of oleic acid (400 uM) was added, and the plate was lidded with stainless steel rubber gasket lined lids containing pinholes. After 18-24 h incubation at 24 degree Celsius and 95% humidity, 4 uL of the dyes BODIPY 493/503 (Molecular Probes) and the Cell Tracker Red CMTPX dye (Molecular Probes) were added to the wells to stain lipid droplets and enumerate cell number, respectively. Fluorescence was detected by excitation of the fluorophores with a 488-nm laser on an Acumen Explorer (TTP Lab Tech). The total intensity in channel 1 (500-530 nm) reflected lipid droplet accumulation. Cells were detected using channel 3 (575- 640 nm) with 5-um width and 100-um depth filters. The ratio of the total intensity in PMT channel 1 over total intensity of channel 3 was also calculated. Percent activity was computed relative to an internal control (100% inhibited lipid droplet deposition due to the presence of 20 uM Triacsin C), which was added to 32 wells/plate.
`Cc1ccc(C)c(-c2csc(NC(=O)CSc3nnc(Nc4ccc(OC(F)(F)F)cc4)s3)n2)c1`: the Potency result was “inactive”.

`CCOC(=O)C1CCN(C(=O)C2(NC(=O)Nc3ccc(F)cc3F)CCCCC2)CC1`: the Potency was 888 nM (active).

Take `CCOc1ccc(CCNC(=O)c2cc3sccc3n2CC=C(C)C)cc1OCC`: the Potency was 79.1 nM (active).

Consider `CCOc1ccc(CCNC(=O)c2cc3sccc3[nH]2)cc1OCC`, for which the Potency was 7910 nM (active).

On to `O=C(NC1CCCc2c1cnn2-c1ccc(F)cc1F)c1cccc(Cn2cccn2)c1` (stereo not given), for which the Potency was 125 nM (active).

`O=C(NC1CCCc2c1cnn2-c1ccc(F)cc1F)c1ccn[nH]1` (stereo not given): the Potency is 2810 nM (active).

For the compound `O=C(NC1CCCc2c1cnn2-c1ccc(F)cc1F)c1cccc(F)c1F` (stereo not given), the Potency is 315 nM (active).

Regarding `O=C(NC1CCCc2c1cnn2-c1ccc(F)cc1F)c1cccc(=O)[nH]1` (stereo not given), the Potency is 7910 nM (active).

With `Cc1nc(SC(C)C(=O)Nc2nc(-c3ccccc3)cs2)n(CC2CCCO2)c1C` (stereo not given), the Potency was 4450 nM (active).

As for `CCOc1ccc(CCNC(=O)Cc2ccccc2)cc1OCC`, the Potency entry was “inactive”.

Consider `COc1ccc(-c2csc(NC(=O)CSc3nnc(Nc4ccccc4)s3)n2)cc1`, for which the Potency was 628 nM (active).

Regarding `O=C(NC1CCCc2c1cnn2-c1ccc(F)cc1F)c1cnsn1` (stereo not given), the Potency is 499 nM (active).

Regarding `COc1ccc(NC(=S)N2CCN(c3cccc(Cl)c3)CC2)c(OC)c1`, the Potency entry was “inactive”.

For `CCn1c(C(=O)NCCc2ccc(OC)c(OC)c2)cc2sc(Cl)cc21`, the Potency is 9710 nM (active).

Consider `O=C(NCCc1ccc2c(c1)OCO2)c1cc2sccc2n1Cc1ccccc1`, for which the Potency entry was “inactive”.

In the case of `O=C(NC1CCCc2c1cnn2-c1ccc(F)cc1F)c1ccc(F)cc1` (stereo not given), the Potency was 445 nM (active).

Turning to `Cc1cc(SCc2sc(-c3ccc(C(F)(F)F)cc3)nc2C)ccc1OCC(=O)O`, the Potency result is “inactive”.

`O=C(NC1CCCc2c1cnn2-c1ccc(F)cc1F)c1ccsc1` (stereo not given): the Potency was 31.5 nM (active).

Regarding `O=C(NC1CCCc2c1cnn2-c1ccc(F)cc1F)c1ccncc1` (stereo not given), the Potency was 9960 nM (active).

On to `CCOC(=O)C1CCN(C(=O)C(C)(C)NC(=O)Nc2ccccc2Cl)CC1`, for which the Potency is 628 nM (active).

Regarding `CCOc1ccc(CCNC(=O)c2cc3sccc3n2CC)cc1OCC`, the Potency is 158 nM (active).

On to `O=C(NC1CCCc2c1cnn2-c1ccc(F)cc1F)c1cnccn1` (stereo not given), for which the Potency was 250 nM (active).

For `CCOC(=O)C1CCN(C(=O)C2(NC(=O)Nc3ccccc3Cl)CCCCC2)CC1`, the Potency was 1440 nM (active).

Turning to `CCOc1ccc(CCNC(=O)c2cc3sccc3n2Cc2ccc(OC(F)F)cc2)cc1OCC`, the Potency is 6.3 nM (active).

For the compound `CCOc1ccc(CCNC(=O)c2cc3sc(Cl)cc3n2CC)cc1OCC`, the Potency was 2230 nM (active).

On to `CCOc1ccc(CCNC(=O)c2cc3ccccc3n2C)cc1OCC`, for which the Potency is 7910 nM (active).

With `O=C(NC1CCCCC1)NC1(C(=O)N2CCCC2)CCCCC1`, the Potency entry is “inactive”.

On to `CC1(C)CCC(c2ccc(Cl)cc2)=C(CN2CCN(c3ccc(C(=O)NS(=O)(=O)c4ccc(N[C@H](CCN5CCOCC5)CSc5ccccc5)c(S(=O)(=O)C(F)(F)F)c4)cc3)CC2)C1`, for which the Potency was 996 nM (active).

On to `O=C(O)CCc1ccc(NCc2cccc(Oc3ccccc3)c2)cc1`, for which the Potency entry is “inactive”.

As to `O=C(NC1CCCc2c1cnn2-c1ccc(F)cc1F)c1c(F)cccc1Cl` (stereo not given), the Potency was 3530 nM (active).

For the compound `O=C(CSc1nnc(NCc2ccccc2)s1)Nc1nc(-c2ccc(F)c(F)c2)cs1`, the Potency is 1250 nM (active).

Regarding `CCOc1ccc(CCNC(=O)c2cccc(C(=O)c3ccccc3)c2)cc1OCC`, the Potency is 15800 nM (active).

In the case of `O=C(NC1CCCc2c1cnn2-c1ccc(F)cc1F)C1CCCCN1` (stereo not given), the Potency entry is “inactive”.

Turning to `CCOc1ccc(CCNC(=O)c2cccs2)cc1OCC`, the Potency entry is “inactive”.

Consider `COc1ccc(CCNC(=O)c2cc3sccc3n2Cc2ccc(Cl)cc2)cc1OC`, for which the Potency is 194 nM (active).

For `CC(=O)NCc1ccc(-c2csc(NC(=O)Cc3cccs3)n2)cc1`, the Potency entry is “inactive”.

Turning to `CCOC(=O)C1CCN(C(=O)C2(NC(=O)Nc3ccccc3Cl)CCC2)CC1`, the Potency is 2810 nM (active).

As for `CCOc1ccc(CCNC(=O)c2cc3sccc3n2CCc2ccccc2)cc1OCC`, the Potency was 28.1 nM (active).

For the compound `Cn1c(=O)n(-c2ccc(C(C)(C)C#N)cc2)c2c3cc(-c4cnc5ccccc5c4)ccc3ncc21`, the Potency is 1120 nM (active).

Regarding `CCOc1ccc(CCNC(=O)c2cc3sccc3n2Cc2ccc(-n3cncn3)cc2)cc1OCC`, the Potency was 177 nM (active).
